The source made the active and inactive calls. Unless noted, how the calls were made is not given here.
Tests used:
[1] = anti-His antibody binders, primary screen, artefact control for SMM control protein annotation, biochemical, small-molecule microarray, 635 nm fluorescence (AID 1128); details: anti-His Alexa647 antibody binding, higher = more signal;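 further: score merges feature fluorescence with signal-to-noise for each printed compound spot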
[2] = tested on: Human papillomavirus type 1a E7 protein (residues 1-88); test: HPV1a E7 small-molecule binders, primary screen, biochemical, small-molecule microarray, residues 1-88, 635 nm (AID 1129); details: small-molecule microarray binding, fluorescence 635 nm; higher = more signal
[3] = molecular target: Focal adhesion kinase 1 (Homo sapiens) (UniProt Q05397); test: small-molecule microarray binders of FAK, primary screen, biochemical, 635/667 nm fluorescence, BSA, DTT (AID 1130); details: PTK2 binding, 635 nm fluorescence, higher = more signal;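 further: composite of spot emission at 667 nm and signal to noise over triplicate slides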
[4] = tested on: Fibrinogen (Alexa647-labelled); test: fibrinogen binders on compound microarrays, profiling panel, artefact control for SMM control-protein annotation, biochemical, small-molecule microarray, 635/667 nm fluorescence (AID 1131); details: fibrinogen-A647 binding fluorescence, higher = more signal;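 further: z-score merges 667 nm fluorescence with per-spot signal-to-noise over triplicate slides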
[5] = molecular target: Follistatin (Homo sapiens) (UniProt P19883); test: follistatin binders on small-molecule microarrays, primary screen, biochemical, small-molecule microarray, 635/667 nm fluorescence (AID 1132); details: FST binding, 635 nm fluorescence, higher = more signal
[6] = molecular target: Fibroblast growth factor 2 (Homo sapiens) (UniProt P09038); test: FGF2 binders on small-molecule microarrays, primary screen, biochemical, small-molecule microarray, 635/667 nm fluorescence (AID 1133); details: small-molecule microarray binding, FGF2, fluorescence 635/667; higher = more signal
[7] = mitochondrial membrane potential change in A549 cells, profiling panel, cell-based, JC-1 fluorescence, basal, 24 h, 100 nL (AID 1138); details: higher = more signal;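 further: A549 lung adenocarcinoma cells under basal conditions with no added stimulus; test concentration not given here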
Lefty1 = Lefty1 binders on small-molecule microarrays, primary screen, biochemical, small-molecule microarray, 635/667 nm fluorescence (AID 1139); details: small-molecule microarray binding, fluorescence 635/667; higher = more signal
[8] = tested on: wheat germ agglutinin (Triticum aestivum), Alexa647-labelled; test: wheat germ agglutinin binders on compound microarrays, profiling panel, artefact control for SMM control-protein annotation, biochemical, small-molecule microarray, 635/667 nm fluorescence (AID 1140); details: WGA-A647 binding, 635 nm fluorescence, higher = more signal;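 further: score merges 667 nm feature emission with signal to noise over triplicate slides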
[9] = molecular target: Luciferin 4-monooxygenase (Photinus pyralis) (UniProt P08659); test: firefly luciferase enzyme inhibitors, primary screen, biochemical, luminescence, purified enzyme, 2006 set (AID 1141); details: SteadyGlo luminescence, 30 min, higher = more signal, called active from +8 up or from −8 down;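 further: cell-free assay with purified firefly luciferase at 100 ng per well in PBS; test concentration not given here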
[10] = tested on: Wnt5a (protein binding on small-molecule microarray); test: Wnt5a binders on small-molecule microarray, primary screen, biophysical, 635/667 nm fluorescence (AID 1142); details: 635 nm fluorescence, higher = more signal;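 further: fluorescence read at 667 nm with signal to noise per printed feature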
[11] = cell viability in Huh7 cells, primary screen, cytotoxicity control for HCV replication inhibitor project, CellTiter-Glo luminescence, basal, 48 h (AID 1143); details: Huh7 HCV replicon, higher = more signal, called active from +8 up or from −8 down;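 further: Huh7 hepatoma cells carrying a hepatitis C replication reporter with no stimulus; test concentration not given here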
[12] = P. aeruginosa biofilm formation inhibitors, primary screen, PAO1 strain, BacTiter-Glo luminescence, LB-PBS (AID 1144); details: 12 h, higher = more signal
[13] = CREB reporter modulators without forskolin, primary screen, cell-based, PC12, CRE-LacZ reporter, unstimulated (AID 1145); details: no forskolin, luminescence, 4.5 h, higher = more signal, called active from +8 up or from −8 down
[14] = CREB reporter modulators under forskolin, primary screen, cell-based, PC12, CRE-LacZ reporter, forskolin-stimulated (AID 1146); details: luminescence, 4.5 h, higher = more signal, called active from +8 up or from −8 down;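 further: PC12 cells with 6xCRE LacZ reporter stimulated by forskolin 10 µM; beta-galactosidase reporter signal reflecting CREB driven transcription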
[15] = molecular target: Streptavidin (Streptomyces avidinii) (UniProt P22629); test: streptavidin binders on small-molecule microarray, primary screen, artefact control for SMM compound annotation, biophysical, 635/667 nm fluorescence (AID 1147); details: streptavidin binding, higher = more signal;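 further: signal reflects streptavidin binding to arrayed compounds as a control protein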
[16] = small-molecule binders of probe aInhba, primary screen, biochemical, small-molecule microarray, 635/667 nm fluorescence (AID 1148); details: higher = more signal;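 further: score merges 667nm spot fluorescence with signal-to-noise for antibody binding to printed compounds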
Torsin-1A (Homo sapiens) [17] = molecular target: Torsin-1A (Homo sapiens) (UniProt O14656); test: torsin A binders from cell lysate, primary screen, small-molecule microarray, wild-type, 635/667 nm (AID 1149); details: COS7 hTOR1A-WT lysate, 635 nm fluorescence, higher = more signal
Torsin-1A (Homo sapiens) [18] = molecular target: Torsin-1A (Homo sapiens) (UniProt O14656); test: small-molecule binders of mutant TOR1A in lysate, primary screen, cell lysate, small-molecule microarray, COS7 lysate, 635/667 nm fluorescence (AID 1150); details: COS7 hTOR1A mutant lysate, 635 nm fluorescence, higher = more signal;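 further: score pools 667 nm emission and signal to noise measuring lysate protein binding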
[19] = tested on: Sonic hedgehog protein (Shh); test: small-molecule binders of Shh protein, primary screen, biochemical, small-molecule microarray, 635/667 nm fluorescence (AID 1151); details: small-molecule microarray binding, 635 nm fluorescence; higher = more signal;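 further: Shh protein binding to compounds spotted on small-molecule microarray slides; score combines spot fluorescence intensity with signal-to-noise across triplicate slides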

Chain of Focal adhesion kinase 1 (Homo sapiens) (Q05397 whole entry, looked up): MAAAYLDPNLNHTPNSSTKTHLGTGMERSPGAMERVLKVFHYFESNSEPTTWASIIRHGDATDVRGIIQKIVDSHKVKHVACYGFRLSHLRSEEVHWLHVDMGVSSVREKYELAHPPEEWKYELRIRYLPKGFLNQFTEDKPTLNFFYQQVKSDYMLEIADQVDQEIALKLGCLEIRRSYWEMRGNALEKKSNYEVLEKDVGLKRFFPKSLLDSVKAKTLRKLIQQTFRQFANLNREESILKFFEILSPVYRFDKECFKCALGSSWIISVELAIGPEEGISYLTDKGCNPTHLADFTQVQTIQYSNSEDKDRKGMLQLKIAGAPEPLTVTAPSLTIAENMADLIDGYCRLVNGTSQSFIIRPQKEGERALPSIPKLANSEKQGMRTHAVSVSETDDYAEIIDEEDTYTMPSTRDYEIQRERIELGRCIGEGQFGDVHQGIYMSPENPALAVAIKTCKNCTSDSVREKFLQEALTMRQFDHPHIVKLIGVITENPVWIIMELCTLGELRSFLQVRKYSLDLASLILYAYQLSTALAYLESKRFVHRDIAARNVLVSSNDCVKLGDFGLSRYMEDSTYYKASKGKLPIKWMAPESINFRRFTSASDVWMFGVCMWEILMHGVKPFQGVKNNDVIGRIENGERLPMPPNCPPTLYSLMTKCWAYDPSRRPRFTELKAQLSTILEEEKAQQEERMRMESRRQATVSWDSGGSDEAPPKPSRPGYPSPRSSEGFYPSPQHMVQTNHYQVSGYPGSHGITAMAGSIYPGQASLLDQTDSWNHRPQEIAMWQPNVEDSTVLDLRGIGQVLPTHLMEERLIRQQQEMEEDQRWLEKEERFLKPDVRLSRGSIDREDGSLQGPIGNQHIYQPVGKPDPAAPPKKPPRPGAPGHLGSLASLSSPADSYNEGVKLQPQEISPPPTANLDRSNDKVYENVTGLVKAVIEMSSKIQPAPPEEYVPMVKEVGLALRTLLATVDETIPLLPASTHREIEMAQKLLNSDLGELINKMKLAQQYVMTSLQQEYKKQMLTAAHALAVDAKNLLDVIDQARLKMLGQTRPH
Chain of Torsin-1A (Homo sapiens) (O14656 whole entry, looked up): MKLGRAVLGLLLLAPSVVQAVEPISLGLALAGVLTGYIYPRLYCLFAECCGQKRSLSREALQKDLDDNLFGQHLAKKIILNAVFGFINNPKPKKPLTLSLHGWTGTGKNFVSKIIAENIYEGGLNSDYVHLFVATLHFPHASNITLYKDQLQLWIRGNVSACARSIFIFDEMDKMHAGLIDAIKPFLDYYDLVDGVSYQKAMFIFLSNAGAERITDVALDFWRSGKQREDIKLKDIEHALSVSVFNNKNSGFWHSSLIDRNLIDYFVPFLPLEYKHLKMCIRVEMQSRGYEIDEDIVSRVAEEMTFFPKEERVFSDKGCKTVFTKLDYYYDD
Chain of Streptavidin (Streptomyces avidinii) (P22629 whole entry, looked up): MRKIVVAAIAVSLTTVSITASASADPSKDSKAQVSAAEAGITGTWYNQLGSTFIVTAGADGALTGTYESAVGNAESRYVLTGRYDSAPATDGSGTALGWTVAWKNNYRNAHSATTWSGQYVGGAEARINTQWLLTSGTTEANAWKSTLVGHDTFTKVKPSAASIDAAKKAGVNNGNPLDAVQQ
Chain of Follistatin (Homo sapiens) (P19883 whole entry, looked up): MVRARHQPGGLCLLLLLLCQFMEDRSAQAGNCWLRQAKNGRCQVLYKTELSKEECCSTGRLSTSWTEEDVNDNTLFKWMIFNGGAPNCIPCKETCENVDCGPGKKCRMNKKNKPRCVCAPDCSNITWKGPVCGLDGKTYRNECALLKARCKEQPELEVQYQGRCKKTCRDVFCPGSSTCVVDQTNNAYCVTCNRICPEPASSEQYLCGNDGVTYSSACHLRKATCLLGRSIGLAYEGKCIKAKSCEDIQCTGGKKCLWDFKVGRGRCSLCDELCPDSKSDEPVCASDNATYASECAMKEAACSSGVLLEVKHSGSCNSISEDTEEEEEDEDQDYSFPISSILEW
Chain of Luciferin 4-monooxygenase (Photinus pyralis) (P08659 whole entry, looked up): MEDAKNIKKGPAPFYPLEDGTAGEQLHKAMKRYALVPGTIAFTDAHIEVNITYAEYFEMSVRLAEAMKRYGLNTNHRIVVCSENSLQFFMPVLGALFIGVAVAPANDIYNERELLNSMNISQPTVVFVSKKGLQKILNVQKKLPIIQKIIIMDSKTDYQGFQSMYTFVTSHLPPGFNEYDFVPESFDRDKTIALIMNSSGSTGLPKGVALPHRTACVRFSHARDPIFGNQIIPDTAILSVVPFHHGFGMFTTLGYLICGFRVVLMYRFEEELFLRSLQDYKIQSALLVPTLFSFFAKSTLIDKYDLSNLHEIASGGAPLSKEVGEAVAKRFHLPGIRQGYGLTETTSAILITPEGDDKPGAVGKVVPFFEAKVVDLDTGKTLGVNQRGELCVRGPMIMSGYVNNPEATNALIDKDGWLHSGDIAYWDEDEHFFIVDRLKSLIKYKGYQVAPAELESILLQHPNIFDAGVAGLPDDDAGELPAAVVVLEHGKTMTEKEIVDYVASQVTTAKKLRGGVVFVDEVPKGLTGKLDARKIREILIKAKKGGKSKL
Chain of Fibroblast growth factor 2 (Homo sapiens) (P09038 whole entry, looked up): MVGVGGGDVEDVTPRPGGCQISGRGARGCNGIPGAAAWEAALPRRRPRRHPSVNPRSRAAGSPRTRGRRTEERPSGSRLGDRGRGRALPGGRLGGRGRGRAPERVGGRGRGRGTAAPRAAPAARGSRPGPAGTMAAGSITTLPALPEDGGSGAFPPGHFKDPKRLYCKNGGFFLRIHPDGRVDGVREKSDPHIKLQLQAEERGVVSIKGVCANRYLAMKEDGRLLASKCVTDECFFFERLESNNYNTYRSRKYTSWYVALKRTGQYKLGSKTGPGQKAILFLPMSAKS

Structure (SMILES)	composite z-score [1]	composite z-score [2]	composite z-score [3]	composite z-score [4]	composite z-score [5]	composite z-score [6]	z-score [7]	composite z-score (Lefty1)	composite z-score [8]	z-score [9]	composite z-score [10]	z-score [11]	z-score [12]	z-score [13]	z-score [14]	composite z-score [15]	composite z-score [16]	composite z-score (Torsin-1A (Homo sapiens) [17])	composite z-score (Torsin-1A (Homo sapiens) [18])	composite z-score [19]
C=CCOC(=O)[C@H]1[C@@H]2C(=O)O[C@@H](c3ccccc3)[C@@H](c3ccccc3)N2[C@@H](c2ccc(OCCOC(=O)[C@H]3C[C@H]4C(=O)N[C@@H](CCCCNC(C)=O)C(=O)N4[C@H]3c3ccc(O)cc3)cc2)[C@]12C(=O)Nc1ccccc12	2.7	1.12	0.765	0.732	1.4	1.63	-1.16	1.1	0.538	-2.37 (inactive)	0.228	-1.59 (inactive)	-1.57 (inactive)	0.147 (inactive)	-0.542 (inactive)	-0.292	-0.146	0.757	0.835	1.75
C[C@H]1NC(=O)[C@@]23C(=O)N[C@@H](Cc4ccccc4)C2[C@H](C)[C@@]2(C)O[C@H]2C3/C=C/C/C=C\CNC(=O)[C@H](Cc2ccccc2)NC1=O (stereo not given in full)	0.624	-0.0861	-0.219	0.617	0.884	0.811	-0.0755	0.942	0.404	-0.203 (inactive)	0.0319	-0.945 (inactive)	-0.773 (inactive)	-0.508 (inactive)	-0.0421 (inactive)	-0.178	-0.0963	-0.2	0.113	1.63
O=C1O[C@H](c2ccccc2)[C@H](c2ccccc2)N2[C@H]1[C@@H](C(=O)N1CCN(c3ncccn3)CC1)[C@]1(C(=O)Nc3ccc(C#CC4(O)CCCCCC4)cc31)[C@H]2c1ccc(OCCO)cc1	1.14	1.23	1.03	0.966	1.27	1.48	-1.46	1.38	1.03	-1.2 (inactive)	1.4	-0.69 (inactive)	-1.09 (inactive)	-0.698 (inactive)	-0.509 (inactive)	2.76	1.05	0.801	1.74	2.02
COc1ccc(NC(=O)O[C@H]2[C@H](OC(=O)Nc3ccccc3)[C@@H](OC(=O)Nc3ccccc3)[C@@H](OC)O[C@@H]2CO)cc1	1.77	1.21	0.634	0.825	1.34	1.72	-0.506	0.512	0.626	0.0551 (inactive)	1.48	-4.91 (inactive)	-1.81 (inactive)	0.895 (inactive)	-1.52 (inactive)	0.0017	0.0342	0.66	1.26	1.17
O=C(NCC(F)(F)F)[C@@H]1c2ccccc2C(=O)N(Cc2ccccc2C(F)(F)F)[C@H]1c1ccc(CO)cc1	0.219	-0.479	-0.335	-1.14	0.706	0.548	0.0955	-0.569	-0.885	0.461 (inactive)	0.38	-0.325 (inactive)	0.266 (inactive)	-0.295 (inactive)	1.02 (inactive)	-0.631	0.0906	0.702	-0.274	0.0223
OCC1CC(c2ccccc2)=NO1 (stereo not given)	0.702	-0.0937	-0.219	-0.327	0.5	0.774	0.875	-0.0193	-0.239	-1.4 (inactive)	0.111	0.414 (inactive)	-0.0165 (inactive)	0.312 (inactive)	-0.295 (inactive)	2.47	-0.0405	0.99	0.322	0.0003
C=CCOC(=O)[C@H]1[C@@H]2C(=O)O[C@@H](c3ccccc3)[C@@H](c3ccccc3)N2[C@@H](c2ccc(OCCOC(=O)[C@H]3C[C@H]4C(=O)N[C@@H](CC(C)C)C(=O)N4[C@H]3c3cccc(OCCO)c3)cc2)[C@]12C(=O)Nc1ccc(I)cc12	2	1.18	0.84	0.452	1.36	1.71	-0.175	1.22	0.437	-1.48 (inactive)	0.725	0.0478 (inactive)	0.568 (inactive)	0.411 (inactive)	-0.368 (inactive)	0.205	-0.154	0.644	0.908	1.73
CCOC(=O)C[C@H]1[C@H](OC(=O)c2ccc(C(=O)c3ccccc3)cc2)[C@@H](NC(=O)Cc2ccc(OC)cc2)c2cc(OCCCO)ccc2N1C(=O)c1ccccc1	0.305	0.498	0.15	0.157	-0.17	0.23	1.14	0.162	-0.337	0.449 (inactive)	0.328	-0.117 (inactive)	-0.0806 (inactive)	1.47 (inactive)	0.926 (inactive)	0.162	-0.0762	0.0313	0.337	0.622
CCOC(=O)C[C@H]1[C@H](OC(=O)Cc2ccc3c(c2)OCO3)[C@@H](NC(=O)CC(C)C)c2cc(OCCCO)ccc2N1C(=O)Cc1ccc(OC)cc1	-0.114	0.0383	-0.224	0.641	-0.123	0.11	0.903	-0.194	0.62	-1.91 (inactive)	-0.199	-1.04 (inactive)	0.29 (inactive)	0.0918 (inactive)	-0.513 (inactive)	-0.0258	-0.0471	0.288	-0.115	-0.113
O=C1O[C@@H](c2ccccc2)[C@@H](c2ccccc2)N2[C@@H](c3ccc(O)cc3)[C@]3(C(=O)Nc4ccc(C#CC5=CCCCC5)cc43)[C@@H](C(=O)NC[C@H](O)c3ccccc3)[C@H]12	0.219	1.19	0.134	0.925	1.45	1.69	-0.945	0.907	1	-1.38 (inactive)	0.361	-3.48 (inactive)	-1.16 (inactive)	-0.0246 (inactive)	-0.199 (inactive)	0.212	0.0833	0.675	0.677	1.48
